“And” between values parts separate entries of the source, which are not always exact repeats. Equal entries are not always repeated.
How the values were obtained:
Assay type in all cases: functional
Plasmodium falciparum [1] = experiment: GSK_TCMDC: Inhibition of Plasmodium falciparum 3D7 in whole red blood cells, using parasite LDH activity as an index of growth. Test compounds present at 2uM
Plasmodium falciparum [2] = experiment: GSK_TCMDC: Inhibition of Plasmodium falciparum Dd2 in whole red blood cells, using parasite LDH activity as an index of growth. Test compounds present at 2uM
HepG2 = experiment: GSK_TCMDC: Percent inhibition of human HepG2 cell line. Test compounds present at 10uM.

Row | SMILES | Inhibition (Plasmodium falciparum [1]) [%] | Inhibition (Plasmodium falciparum [2]) | Inhibition (HepG2)
1 | S=C(NCCc1ccc(Cl)cc1)NC1CCC(CN2CCC(c3c[nH]c4ccccc34)CC2)CC1 (stereo not given) | 100 | 84% and 34% | 42% and 37%
2 | O=[N+]([O-])c1ccc(Oc2c(Cl)cc(S(=O)(=O)N3CCC(CN4CCC(c5c[nH]c6ccccc56)CC4)CC3)cc2Cl)c(Cl)c1 | 100 | 83% | 43%
3 | COc1ccc(OC)c(C(O)C(C)NCc2cc(Cl)ccc2O)c1.Cl (stereo not given) | 97 | 99% | 11%
4 | CC(Cc1ccc(C2=CCNCC2)cc1)NCC(O)c1cccc(C(F)(F)F)c1.Cl (stereo not given) | 89 | 0% | 27%
5 | C=C[C@H]1CN2CC[C@@H]1C[C@H]2[C@H](O)c1cc(-c2ccc(F)cc2)nc2ccc(OC)cc12.Cl | 99 | 98% | 5%
6 | CC(C)CNCc1ccc(-c2ccc(CN(C(=O)Nc3ccccc3)C3CCN(Cc4ccccc4)CC3)cc2)cc1.O=C(O)C(F)(F)F | 100 | 61% | 27%
7 | CN(C)CCC(=O)c1ccccc1.Cl | 100 | 5% | 11%
8 | O=C(/C=C/c1cccs1)NC1CCC(CN2CCC(c3c[nH]c4ccccc34)CC2)CC1 (stereo not given) | 82 | 29% | 33%
9 | COc1cc(CC(C)NCC(O)c2cccc(C(F)(F)F)c2)ccc1OCc1ccccc1 (stereo not given) | 93 | 71% | 2%
10 | O=C(NC1CCC(N2CCC3(CC2)C(=O)NCN3c2ccccc2)CC1)c1cc2ccccc2[nH]1 (stereo not given) | 98 | 40% | 0%
11 | CCC(C)CN1CCC(N(C)c2cc(NC(=O)c3cccc(C)c3)ccn2)CC1.O=C(O)C(F)(F)F (stereo not given) | 93 | 14% | 1%
12 | O=C(NC1CCC(CN2CCC(c3c[nH]c4ccccc34)CC2)CC1)c1ccc(-c2cc(C(F)(F)F)ccc2Cl)o1 (stereo not given) | 100 | 34% | 5%
13 | CCC1(C)CC(CCNCc2ccccc2O)(c2ccc(C)cc2)CCO1 (stereo not given) | 97 | 66% | 9%
14 | CC(Cc1ccc(Oc2ccc(Cl)cc2)cc1)NCC(O)c1cccc(Cl)c1 (stereo not given) | 99 | 98% | 3%
15 | CC[C@H]1CN2CC[C@@H]1C[C@H]2[C@H](O)c1cc(N2CCC(c3ccccc3)CC2)nc2ccc(OC)cc12 | 99 | 98% | 45%
16 | Cc1cc(C2CCCCN2C)ccc1-c1ccc(C(=O)N2CCc3cc4c(cc32)C2(CCN(C)CC2)CO4)cc1.Cl (stereo not given) | 95 | 94% | 37%
17 | COc1cccc(CC(C)NCC(O)c2cccc(Cl)c2)c1.Cl (stereo not given) | 85 | 76% | 7%
18 | COc1ccc(CN(C2CC2)C(C)C(=O)c2[nH]c(C)c(C(C)=O)c2C)cc1 (stereo not given) | 98 | 64% | 40%
19 | CN(c1cc(NC(=O)c2ccc(F)cc2)ccn1)C1CCN(Cc2cccc(O)c2)CC1.O=C(O)C(F)(F)F | 100 | 82% | 3%
20 | CC[C@H]1CN2CC[C@H]1C[C@H]2[C@H](O)c1cc(-c2ccc(SC)cc2)nc2ccc(OC)cc12.Cl | 98 | 99% | 9%

Row | SMILES | Inhibition (Plasmodium falciparum [1]) [%] | Inhibition (Plasmodium falciparum [2]) | Inhibition (HepG2)
21 | CC(Cc1ccc(NC(=O)[C@H](C)NCCc2cccc(Cl)c2)cc1)NCCc1cccc(Cl)c1.Cl (stereo not given in full) | 100 | 54% | 99%
22 | Br.COC(=O)c1ccc(CC(C)NCC(O)c2cccc(OC(F)(F)F)c2)cc1 (stereo not given) | 98 | 67% | 2%
23 | CN(C)c1cccc(CCNCCc2c[nH]c3ccc(Cl)cc23)c1.O=C(O)C(=O)O | 94 | 75% | 19%
24 | COc1ccc(OC)c(C(O)CNC(C)C)c1.Cl (stereo not given) | 96 | 0% | 3%
25 | COC(=O)/C=C/c1ccc(CC(C)NCC(O)c2cccc(C(F)(F)F)c2)cc1 (stereo not given) | 97 | 96% | 16%
26 | CCC1(C)CC(CCNCc2ccccc2O)(c2ccc(F)cc2)CCO1 (stereo not given) | 98 | 32% | 20%
27 | CC(C)CCNC(=O)c1cc(C(=O)c2cc(F)ccc2O)cn(CCC(C)C)c1=O | 100 | 45% | 14%
28 | CCCCCc1cc(O)c2c(c1)OC(C)(C)CC2C1=CCN(Cc2ccccc2)CC1 (stereo not given) | 99 | 79% | 15%
29 | COC(=O)c1ccc(CC(C)NCC(O)c2cccc(OCc3ccccc3)c2)cc1.Cl (stereo not given) | 86 | 37% | 11%
30 | CCCc1ccc2c(c1O)CCC(N(CCC)CCC)C2.Cl (stereo not given) | 90 | 23% | 0%
31 | COc1ccccc1CC(C)NCC(O)c1cccc(Cl)c1 (stereo not given) | 97 | 98% | 13%
32 | CC(=O)N(Cc1cccc(-c2cccc(CNCc3ccc4c(c3)OCO4)c2)c1)C1CCN(Cc2ccccc2)CC1.O=C(O)C(F)(F)F | 95 | 21% | 16%
33 | C1=C(c2c[nH]c3ccccc23)CCN(Cc2ccccc2)C1 | 91 | 80% | 22%
34 | CC[C@H]1CN2CC[C@H]1C[C@H]2[C@H](O)c1cc(N2CCCC2)nc2ccc(OC)cc12 | 98 | 100% | 0%
35 | CC(=O)N(Cc1ccccc1-c1cccc(CNCc2ccc3c(c2)OCO3)c1)C1CCN(Cc2ccccc2)CC1.O=C(O)C(F)(F)F | 85 | 44% | 17%
36 | COc1cc(C(=O)NC2CCC(CN3CCC(c4c[nH]c5ccccc45)CC3)CC2)cc(Cl)n1 (stereo not given) | 99 | 45% | 33%
37 | Cc1c(C(=O)NC2CCC(CN3CCC(c4c[nH]c5ccccc45)CC3)CC2)cnn1-c1c(Cl)cc(Cl)cc1Cl (stereo not given) | 100 | 97% | 53%
38 | COc1nc(N)ncc1C(=O)NC1CN2CCC1CC2 (stereo not given) | 92 | 0% | 26%
39 | CO/C(=C\C=C\c1cc2cc(Cl)c(Cl)cc2[nH]1)C(=O)N[C@H]1CN2CCC1CC2 | 82 | 36% | 43%
40 | O=C(/C=C/c1cccc2ccccc12)NC1CCC(CN2CCC(c3c[nH]c4ccccc34)CC2)CC1 (stereo not given) | 100 | 72% and 66% | 45% and 53%

Row | SMILES | Inhibition (Plasmodium falciparum [1]) [%] | Inhibition (Plasmodium falciparum [2]) | Inhibition (HepG2)
41 | COC(=O)c1ccc(CC(C)NCC(O)c2ccccc2Cl)cc1 (stereo not given) | 94 | 55% | 1%
42 | CC1=CC(=O)[C@@H](O)[C@]2(C)[C@H]3[C@@]4(O)OC[C@@]35[C@@H](C[C@@H]12)OC(=O)C[C@H]5[C@@H](C)[C@H]4O [CHAPARRINONE] | 99 | 98% | 38%
43 | CCN(CC)CCN1C(=O)C(O)(c2ccccc2Cl)c2c1cc(C(N)=O)cc2C(F)(F)F.Cl (stereo not given) | 100 | 86% | 16%
44 | Cc1c(C)c2c(c(C)c1O)CC[C@](C)(C(=O)N1CCC(CN3CCC(c4c[nH]c5ccccc45)CC3)CC1)O2 | 100 | 98% | 29%
45 | Cc1[nH]c2ccccc2c1C1=CCN(CCN2CCCc3c(Br)cccc3C2=O)CC1 | 95 | 90% | 10%
46 | CC[C@H]1CN2CC[C@@H]1C[C@H]2[C@H](O)c1cc(N2CCC(N3CCCCC3)CC2)nc2ccc(OC)cc12 | 99 | 77% | 0%
47 | CCCCC/C=C/C(=O)NC1CCC(CN2CCC(c3c[nH]c4ccccc34)CC2)CC1 (stereo not given) | 87 | 11% | 19%
48 | O=C1Nc2cccc3c2C1(CCCCN1CC=C(c2c[nH]c4ncccc24)CC1)CCC3 (stereo not given) | 92 | 80% | 11%
49 | COc1ccc(OC)c(CNCC(O)c2cc(C(F)(F)F)cc(C(F)(F)F)c2)c1 (stereo not given) | 92 | 100% | 7%
50 | O=C(/C=C/c1ccc(Cl)c(Cl)c1)Nc1cccc(CN2CCC(c3c[nH]c4ccc(O)cc34)CC2)c1 | 100 | 90% | 11%
51 | CC(C)n1ncc2c(C(=O)Nc3ccc(C#N)c(Cl)c3)cc(C3CC3)nc21 | 93 | 15% | 20%
52 | COc1cccc(C(=O)C2CC2CN2CC=C(c3c[nH]c4cccc(Br)c34)CC2)c1 (stereo not given) | 96 | 85% | 22%
53 | O=C(/C=C/c1ccc(Cl)c(Cl)c1)N1CCC2CC(N3CCC(c4c[nH]c5ccccc45)CC3)CCC2C1 (stereo not given) | 100 | 99% | 31%
54 | Cn1nc(C(F)(F)F)cc1-c1ccc(C(=O)NC2CCC(CN3CCC(c4c[nH]c5ccccc45)CC3)CC2)s1 (stereo not given) | 100 | 97% | 45%
55 | COc1coc(C(=O)NC2CCN(CC3(c4ccc(Cl)cc4)CCC3)CC2)c1OC | 96 | 96% | 2%
56 | CN(c1ccc(NC(=O)CCOc2ccccc2)cc1)C1CCN(Cc2cccc(O)c2)CC1.O=C(O)C(F)(F)F | 89 | 0% | 18%
57 | CC(C)C[C@H](Nc1ccc(C#N)c2ccccc12)C(=O)N[C@@H]1CCCc2ccccc21.O=C(O)C(F)(F)F | 99 | 100% | 38%
58 | Cc1[nH]c2ccccc2c1C1=CCN(CCCCC2(C)C(=O)Nc3cccc(F)c32)CC1 (stereo not given) | 95 | 90% | 9%
59 | COC(=O)c1ccc(CC(C)NCC(O)c2ccc(F)c(Cl)c2)cc1.Cl (stereo not given) | 98 | 78% | 0%
60 | CCC1CN2CCc3cc(OC)c(OC)cc3C2CC1CC1NCCc2c1[nH]c1ccc(O)cc21 (stereo not given) | 99 | 100% | 45%

Source: ChEMBL document CHEMBL1157539, “Thousands of chemical starting points for antimalarial lead identification” (Nature, 2010)
